Inconclusive results are not listed. Calls of active or inactive are those of the source. Unless noted, calls follow the shape of the dose curve; as a rule, active = well fitted curve in the direction sought with a large enough effect in the repeat runs; inconclusive = weak or mixed curves; inactive = no such curve, though single readings can be large; an effect the other way counts as inactive or inconclusive.
% is scaled to controls: 0 for no effect and ±100 for the full control effect.

Aromatase (Homo sapiens), sequence (P11511 whole entry, looked up): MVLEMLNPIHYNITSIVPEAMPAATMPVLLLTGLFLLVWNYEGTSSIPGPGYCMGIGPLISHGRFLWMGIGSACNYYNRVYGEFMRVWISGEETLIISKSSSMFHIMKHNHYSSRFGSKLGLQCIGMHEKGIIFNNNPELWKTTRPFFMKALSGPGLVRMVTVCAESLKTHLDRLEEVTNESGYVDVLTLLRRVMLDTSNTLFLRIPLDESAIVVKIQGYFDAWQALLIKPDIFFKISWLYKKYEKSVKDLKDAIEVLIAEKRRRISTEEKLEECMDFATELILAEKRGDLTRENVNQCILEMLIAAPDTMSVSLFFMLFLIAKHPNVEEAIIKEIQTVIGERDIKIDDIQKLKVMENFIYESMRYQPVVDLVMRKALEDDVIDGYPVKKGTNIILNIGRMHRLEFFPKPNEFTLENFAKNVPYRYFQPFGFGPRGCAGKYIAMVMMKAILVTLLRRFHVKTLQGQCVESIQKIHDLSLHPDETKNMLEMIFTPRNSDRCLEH
Estrogen receptor (Homo sapiens), sequence (P03372 whole entry, looked up): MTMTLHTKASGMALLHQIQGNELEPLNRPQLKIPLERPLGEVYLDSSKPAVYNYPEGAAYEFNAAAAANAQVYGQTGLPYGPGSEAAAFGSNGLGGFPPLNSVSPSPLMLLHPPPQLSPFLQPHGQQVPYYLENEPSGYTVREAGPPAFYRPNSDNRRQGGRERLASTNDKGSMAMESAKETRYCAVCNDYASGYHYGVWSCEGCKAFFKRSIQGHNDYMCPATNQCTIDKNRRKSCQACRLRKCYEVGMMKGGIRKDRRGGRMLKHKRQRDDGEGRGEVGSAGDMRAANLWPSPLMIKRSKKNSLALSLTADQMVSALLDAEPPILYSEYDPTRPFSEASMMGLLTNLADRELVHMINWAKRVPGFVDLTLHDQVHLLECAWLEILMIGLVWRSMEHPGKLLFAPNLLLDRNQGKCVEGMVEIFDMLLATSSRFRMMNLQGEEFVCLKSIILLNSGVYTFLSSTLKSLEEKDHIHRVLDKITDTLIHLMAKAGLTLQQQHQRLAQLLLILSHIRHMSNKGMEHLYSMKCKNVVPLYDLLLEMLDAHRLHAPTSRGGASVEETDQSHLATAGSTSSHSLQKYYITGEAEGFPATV

The first test concerns the target Estrogen receptor (Homo sapiens) (UniProt P03372). Put plainly: qHTS assay to identify small molecule agonists of the estrogen receptor alpha (ER-alpha) signaling pathway using the BG1 cell line (AID 743079). Also: nearly all actives have a fitted effect of over 20% in size. Also: potency is read from the fitted curve at half-maximal effect. The note with it: BG1Luc4E2 cells, ERE-luciferase agonist, 22 h; series mostly up to 70.3 µM; activation: at the top concentration.
For the molecule `COc1ccc2c(c1)c1c3n2CCN(C)C3=NCC1`, the “activation” value is 11.5% (inactive).
On to `O=C(O)CNC(=O)CNC(=O)CNC(=O)CSC(=O)c1ccccc1`, for which the “activation” value was -7.93% (inactive).
Same read-out and setting: in the case of `NCC1(Cc2noc(=O)[nH]2)CCCCC1` it was -1.29% (inactive).
Turning to `OCCN1CCOCC1`, the “activation” value was 33.1% (inactive).
Take `CCC(C)C(C)=O` (centres undefined): the Potency is 67 µM (active).
Take `CCCCOC(=O)[C@H](C)O`: the “activation” value is 3.32% (inactive).
For the molecule `O=C(NCN1CCOCC1)c1cnccn1`, the “activation” value is 0.515% (inactive).
Same read-out and setting: the value for `COC(=O)CCCCC(=O)O` was -11.8% (inactive).
Same read-out and setting: the value for `C=CCN1C[C@H](C(=O)N(CCCN(C)C)C(=O)NCC)C[C@@H]2c3cccc4[nH]cc(c34)C[C@H]21` was -0.0532% (inactive); that for `COC(=O)c1ccccc1C(=O)O` was 1.4% (inactive).
Same read-out and setting: the value for `c1ccc(-c2nn[nH]n2)cc1` was -0.0939% (inactive); that for `C=CCSSCCC` was -5.34% (inactive).
Regarding `COc1cc2c(cc1OC)C(=O)C(CC1CCN(Cc3ccccc3)CC1)C2` (centres undefined), the Potency is 26.6 µM (active).
On to `CC(C)c1ccc(C=O)cc1`, for which the “activation” value was 1.7% (inactive).
Take `CC1CC(=O)CC(C)(C)C1` (centres undefined): the “activation” value was 4.63% (inactive).
Consider `c1ccc2cnccc2c1`, for which the “activation” value is -10.5% (inactive).
Regarding `ONc1ccccc1`, the Potency is 60.5 µM (active).
`C=C(C)c1cccc(C(C)(C)N=C=O)c1`: the “activation” value is 6.41% (inactive).
On the same count and under the same terms, in the case of `O=C[O][Al]([O]C=O)[O]C=O` it was 15.1% (inactive).

System in another test: not listed separately
Description: qHTS assay to identify small molecule antagonists of the estrogen receptor alpha (ER-alpha) signaling pathway using the BG1 cell line (AID 743080; calls by dose curve;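 also: BG1 cells stimulated with 17beta-estradiol alongside compound; nearly all actives have a fitted effect of over 25% in size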). The note with it: BG1Luc4E2 ERE-luciferase antagonist mode, luminescence; series mostly up to 70.3 µM; activity change, negative = inhibition: at the top concentration. The gist of the method: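 Luminescence from a 4×ERE-luciferase reporter in BG1-Luc-4E2 cells served as read-out. Cells, pre-cultured 5 days in stripped-serum phenol-red-free medium, were exposed to compound with 17beta-estradiol co-stimulation for 21.5 h at 37 C.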
(In general: Quantitative high-throughput screening tests each substance at several concentrations.)
With `COc1ccc2c(c1)c1c3n2CCN(C)C3=NCC1`, the “activity change, negative = inhibition” value was 1.7% (inactive).
Take `O=C(O)CNC(=O)CNC(=O)CNC(=O)CSC(=O)c1ccccc1`: the “activity change, negative = inhibition” value was -7.69% (inactive).
Consider `NCC1(Cc2noc(=O)[nH]2)CCCCC1`, for which the “activity change, negative = inhibition” value is 6.4% (inactive).
`OCCN1CCOCC1`: the “activity change, negative = inhibition” value was -1.39% (inactive).
Same read-out and setting: in the case of `CCC(C)C(C)=O` (centres undefined) it was 0.913% (inactive); in that of `CCCCOC(=O)[C@H](C)O`, 2.02% (inactive).
Same read-out and setting: the value for `O=C(NCN1CCOCC1)c1cnccn1` was 0.586% (inactive); that for `COC(=O)CCCCC(=O)O` was -4.01% (inactive).
Still for that read-out and setting: in the case of `C=CCN1C[C@H](C(=O)N(CCCN(C)C)C(=O)NCC)C[C@@H]2c3cccc4[nH]cc(c34)C[C@H]21` it was 3.97% (inactive); in that of `COC(=O)c1ccccc1C(=O)O`, 11.3% (inactive); in that of `C=C(C)[C@@H]1CC=C(C)CC1`, -13.8% (inactive).
Turning to `c1ccc(-c2nn[nH]n2)cc1`, the “activity change, negative = inhibition” value was -1.6% (inactive).
Same read-out and setting: in the case of `C=CCSSCCC` it was -0.246% (inactive); in that of `CC(C)c1ccc(C=O)cc1`, 11.9% (inactive); in that of `CC(=O)CC(=O)OC(C)(C)C`, -0.501% (inactive).
`CC1CC(=O)CC(C)(C)C1` (centres undefined): the “activity change, negative = inhibition” value is 0.506% (inactive).
For `c1ccc2cnccc2c1`, the “activity change, negative = inhibition” value is -0.316% (inactive).
On the same count and under the same terms, the value for `C=C(C)c1cccc(C(C)(C)N=C=O)c1` was -1.8% (inactive); that for `O=C[O][Al]([O]C=O)[O]C=O` was 3.76% (inactive).

System in the next test: not listed separately
Description: qHTS assay to identify small molecule antagonists of the estrogen receptor alpha (ER-alpha) signaling pathway using the BG1 cell line - cell viability counter screen (AID 743081).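 Also: compound given together with 17beta-estradiol as the ER stimulus; nearly all actives have a fitted effect of over 45% in size.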 The note with it: BG1Luc4E2 viability, CellTiter-Fluor, 22 h; series mostly up to 70.3 µM; activity change, negative = cytotoxicity: at the top concentration.
As to `COc1ccc2c(c1)c1c3n2CCN(C)C3=NCC1`, the “activity change, negative = cytotoxicity” value is -5.68% (inactive).
The same measure, in the same setting: the value for `Cc1ccc(C)c([N+](=O)[O-])c1` was 8.34% (inactive).
Consider `O=C(O)CNC(=O)CNC(=O)CNC(=O)CSC(=O)c1ccccc1`, for which the “activity change, negative = cytotoxicity” value is -12.1% (inactive).
The same measure, in the same setting: the value for `OCC(O)CN1CCN(c2ccccc2)CC1` (centres undefined) was -3.23% (inactive); that for `NCC1(Cc2noc(=O)[nH]2)CCCCC1` was 0.299% (inactive).
Still for that read-out and setting: the value for `OCCN1CCOCC1` was 11.2% (inactive); that for `CCC(C)C(C)=O` (centres undefined) was -4.25% (inactive); that for `Cc1ccnc(N)c1` was 1.65% (inactive).
Still for that read-out and setting: the value for `CCCCOC(=O)[C@H](C)O` was 1.68% (inactive).
Turning to `O=C(NCN1CCOCC1)c1cnccn1`, the “activity change, negative = cytotoxicity” value is 10.2% (inactive).
Same read-out and setting: in the case of `COC(=O)CCCCC(=O)O` it was 9.49% (inactive); in that of `C=C(C)[C@@H]1CC=C(C)C(=O)C1`, 10.3% (inactive); in that of `COC(=O)c1ccccc1C(=O)O`, 11% (inactive).
The same measure, in the same setting: in the case of `C=C(C)[C@@H]1CC=C(C)CC1` it was 9.64% (inactive); in that of `c1ccc(-c2nn[nH]n2)cc1`, 1.49% (inactive).
The same measure, in the same setting: the value for `N[C@@H](Cc1ccc(O)cc1)C(=O)O` was 0.57% (inactive); that for `O=Cc1ccccc1Cl` was -7.59% (inactive); that for `OCC1(CO)COCOC1` was 5.75% (inactive).
For the molecule `C=CCSSCCC`, the “activity change, negative = cytotoxicity” value was 12.5% (inactive).
On the same count and under the same terms, in the case of `COc1cc2c(cc1OC)C(=O)C(CC1CCN(Cc3ccccc3)CC1)C2` (centres undefined) it was -19.9% (inactive); in that of `CC(C)c1ccc(C=O)cc1`, 16.1% (inactive); in that of `CC(=O)CC(=O)OC(C)(C)C`, -1.81% (inactive).
The same measure, in the same setting: the value for `O=C(O)CONC(=O)c1ccccc1` was -3.08% (inactive); that for `CCCCCCCCCCCCCBr` was 21% (inactive); that for `CC1CC(=O)CC(C)(C)C1` (centres undefined) was 9.56% (inactive).
`c1ccc2cnccc2c1`: the “activity change, negative = cytotoxicity” value was -1.91% (inactive).
As for `ONc1ccccc1`, the “activity change, negative = cytotoxicity” value was 0.343% [at 95 µM] (inactive).
As for `O=C(Cl)c1ccccc1[N+](=O)[O-]`, the “activity change, negative = cytotoxicity” value is 13.3% [at 95 µM] (inactive).
As for `Cn1c(=O)c2[nH]c(Br)nc2n(C)c1=O`, the “activity change, negative = cytotoxicity” value was 0.936% (inactive).
For `CCCC(=O)OCCC(C)CCC=C(C)C` (centres undefined), the “activity change, negative = cytotoxicity” value is 1.19% (inactive).
For the molecule `C=C(C)c1cccc(C(C)(C)N=C=O)c1`, the “activity change, negative = cytotoxicity” value is -6.41% (inactive).
The same measure, in the same setting: the value for `O=C[O][Al]([O]C=O)[O]C=O` was -6.57% (inactive).
Same read-out and setting: the value for `CN1CCOC(c2ccccc2)c2ccccc2C1` (centres undefined) was -14% [at 32.5 µM] (inactive).

Another test addresses Aromatase (Homo sapiens) (UniProt P11511). Put plainly: qHTS assay to identify aromatase inhibitors (AID 743083). Also: nearly all actives have a fitted effect of over 55% in size. The note with it: MCF-7 aro ERE, testosterone-driven ERE luciferase, 24 h; series mostly up to 70.3 µM; activity, negative = inhibition: at the top concentration.
Turning to `COc1ccc2c(c1)c1c3n2CCN(C)C3=NCC1`, the “activity, negative = inhibition” value was 11% (inactive).
Still for that read-out and setting: in the case of `Cc1ccc(C)c([N+](=O)[O-])c1` it was -6.17% (inactive); in that of `O=C(O)CNC(=O)CNC(=O)CNC(=O)CSC(=O)c1ccccc1`, -14% (inactive).
On the same count and under the same terms, in the case of `OCC(O)CN1CCN(c2ccccc2)CC1` (centres undefined) it was -3.24% (inactive).
`NCC1(Cc2noc(=O)[nH]2)CCCCC1`: the “activity, negative = inhibition” value is 13.1% (inactive).
On the same count and under the same terms, in the case of `OCCN1CCOCC1` it was 19.1% (inactive); in that of `CCC(C)C(C)=O` (centres undefined), 8.56% (inactive); in that of `Cc1ccnc(N)c1`, 0.0086% (inactive).
For the molecule `CCCCOC(=O)[C@H](C)O`, the “activity, negative = inhibition” value is 18.1% (inactive).
Same read-out and setting: in the case of `O=C(NCN1CCOCC1)c1cnccn1` it was -0.265% (inactive); in that of `COC(=O)CCCCC(=O)O`, 7.95% (inactive).
On the same count and under the same terms, the value for `C=C(C)[C@@H]1CC=C(C)C(=O)C1` was 7.49% (inactive); that for `C=CCN1C[C@H](C(=O)N(CCCN(C)C)C(=O)NCC)C[C@@H]2c3cccc4[nH]cc(c34)C[C@H]21` was 8.55% (inactive); that for `COC(=O)c1ccccc1C(=O)O` was 7.83% (inactive).
The same measure, in the same setting: in the case of `C=C(C)[C@@H]1CC=C(C)CC1` it was 0.721% (inactive); in that of `c1ccc(-c2nn[nH]n2)cc1`, -19.1% (inactive).
Take `N[C@@H](Cc1ccc(O)cc1)C(=O)O`: the “activity, negative = inhibition” value was 1.93% (inactive).
For `O=Cc1ccccc1Cl`, the “activity, negative = inhibition” value was -10.8% (inactive).
`OCC1(CO)COCOC1`: the “activity, negative = inhibition” value was 10.5% (inactive).
Regarding `C=CCSSCCC`, the “activity, negative = inhibition” value was -1.87% (inactive).
As to `COc1cc2c(cc1OC)C(=O)C(CC1CCN(Cc3ccccc3)CC1)C2` (centres undefined), the “activity, negative = inhibition” value was 60.9% (inactive).
Same read-out and setting: the value for `CC(C)c1ccc(C=O)cc1` was 16.8% (inactive); that for `CC(=O)CC(=O)OC(C)(C)C` was 12.8% (inactive).
On to `CCCCCCCCCCCCCBr`, for which the “activity, negative = inhibition” value was 6.47% (inactive).
Consider `CC1CC(=O)CC(C)(C)C1` (centres undefined), for which the “activity, negative = inhibition” value is 12.2% (inactive).
Same read-out and setting: in the case of `c1ccc2cnccc2c1` it was -9.4% (inactive).
On the same count and under the same terms, the value for `ONc1ccccc1` was 42.9% [at 95 µM] (inactive); that for `O=C(Cl)c1ccccc1[N+](=O)[O-]` was -7.14% [at 95 µM] (inactive).
On the same count and under the same terms, in the case of `Cn1c(=O)c2[nH]c(Br)nc2n(C)c1=O` it was -5.67% (inactive).
As to `CCCC(=O)OCCC(C)CCC=C(C)C` (centres undefined), the “activity, negative = inhibition” value is -16.6% (inactive).
The same measure, in the same setting: the value for `C=C(C)c1cccc(C(C)(C)N=C=O)c1` was 12.5% (inactive); that for `O=C[O][Al]([O]C=O)[O]C=O` was 5.59% (inactive).
`CN1CCOC(c2ccccc2)c2ccccc2C1` (centres undefined): the “activity, negative = inhibition” value was 17% [at 32.5 µM] (inactive).
